# L3MBTL1 block – inhibitors of human L3MBTL1. AlphaScreen L3MBTL1–H3K9me1 peptide binding. hit rate 0.66% among 230,000. Potency, µM (series often up to 57.1 µM), for inactives: at the top dose activity, negative = inhibition, usual class: inhibitors. AID 485360. Q9Y468; further: on the % scale 0 is the no-effect control and ±100 the full control effect; nearly all actives have a fitted effect of over 60% in size
#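 AlphaScreen proximity signal between nickel-chelate acceptor and streptavidin donor beads (final 10 ug/mL) reports binding of 50 nM L3MBTL1 to 75 nM biotin-H3 K9me1 peptide; complex incubated with compounds 30 min at room temperature; cefsulodin titration as control.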
# Pol iota inh – inhibitors of human DNA polymerase iota | Pol iota fluorescent replication assay, 10 min | Potency, µM (top dose mostly 115 µM), for the others: top-dose activity, negative = inhibition, usual class: inhibitors | Q9UNA4 | hit rate 1% among 390,000 | AID 588590
#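 Fluorescent replication assay read twice, at 0 min and 10 min after adding 50 nM (final) substrate. Enzyme (10 nM) and compounds were first incubated 15 min at room temperature; enzyme-free buffer wells were negative controls.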
# POLB inh – inhibitors of human DNA polymerase beta. Pol beta primer extension/strand displacement, fluorescence kinetic. hit rate 1.3% among 340,000. P06746. Potency, µM (highest dose often 114 µM), without a hit: top-dose activity change, negative = inhibition, actives largely listed as inhibitors. AID 485314; further: on the % scale 0 is the no-effect control and ±100 the full control effect
#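 Pol beta (10 nM) and compounds were preincubated 15 min at room temperature, then 50 nM substrate (final) started primer extension/strand displacement. Reads were taken at 0 and 10 min; concentration-response data were fitted to a four-parameter Hill equation.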
# Pol kappa inh – DNA polymerase kappa (human) inhibition; purified Pol kappa, fluorescent DNA synthesis assay, 10 min; Q9UBT6; Potency, µM (highest dose often 107 µM), inactives show at the highest dose activity, negative = inhibition, actives largely listed as inhibitors; hit rate 0.53% among 400,000; further: on the % scale 0 is the no-effect control and ±100 the full control effect
# Target sequence (Q9UBT6 whole entry, looked up): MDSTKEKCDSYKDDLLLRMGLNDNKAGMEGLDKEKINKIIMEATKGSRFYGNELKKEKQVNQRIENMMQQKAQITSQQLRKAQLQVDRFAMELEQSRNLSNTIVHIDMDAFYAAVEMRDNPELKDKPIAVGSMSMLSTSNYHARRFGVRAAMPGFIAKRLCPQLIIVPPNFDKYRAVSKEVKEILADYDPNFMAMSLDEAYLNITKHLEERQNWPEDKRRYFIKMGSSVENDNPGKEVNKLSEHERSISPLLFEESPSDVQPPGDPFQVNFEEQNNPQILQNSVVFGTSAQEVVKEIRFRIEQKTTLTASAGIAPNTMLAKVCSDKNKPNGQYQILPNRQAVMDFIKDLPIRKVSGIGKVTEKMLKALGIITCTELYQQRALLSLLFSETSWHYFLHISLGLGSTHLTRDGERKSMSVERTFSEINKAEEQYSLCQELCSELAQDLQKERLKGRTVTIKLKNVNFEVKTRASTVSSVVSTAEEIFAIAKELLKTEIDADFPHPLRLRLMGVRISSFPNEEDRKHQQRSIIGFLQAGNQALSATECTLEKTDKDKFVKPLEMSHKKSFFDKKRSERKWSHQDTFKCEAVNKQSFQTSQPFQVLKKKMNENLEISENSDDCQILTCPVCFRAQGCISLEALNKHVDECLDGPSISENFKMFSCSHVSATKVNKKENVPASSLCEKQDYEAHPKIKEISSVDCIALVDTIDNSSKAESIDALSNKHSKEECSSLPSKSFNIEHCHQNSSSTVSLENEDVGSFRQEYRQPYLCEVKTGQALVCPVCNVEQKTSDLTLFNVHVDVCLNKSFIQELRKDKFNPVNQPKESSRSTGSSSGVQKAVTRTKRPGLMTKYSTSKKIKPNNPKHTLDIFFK
#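 Here, compound and 10 nM enzyme are combined for 15 min at room temperature; adding 50 nM substrate (final) starts DNA synthesis, tracked by fluorescence at 0 and 10 min against buffer-only wells.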
# APE1 inh – APE1 (human) endonuclease inhibition; recombinant APE1, TAMRA/BHQ-2 abasic DNA cleavage fluorescence; Potency, µM (highest dose often 65.8 µM), for the others: at the top dose activity change, negative = inhibition, usual class: inhibitors; AID 2517; P27695; hit rate 0.35% among 350,000;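 further: plate controls were vehicle for no effect and reference inhibitor for full effect; nearly all actives have a fitted effect of over 55% in size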
#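 Readout is kinetic fluorescence (ex 525, em 598 nm) from cleavage of 50 nM TAMRA/BHQ-2 THF abasic duplex by 0.75 nM APE1, compound added 15 min beforehand at RT.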
# POLH inh – inhibitors of human DNA polymerase eta | recombinant Pol eta, fluorescent DNA replication assay | Q9Y253 | AID 588591 | hit rate 1.2% among 390,000 | Potency, µM (doses to about 114 µM), inactives show at the highest dose activity change, negative = inhibition, hits mostly inhibitors; further: on the % scale 0 is the no-effect control and ±100 the full control effect
#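 Fluorescent replication assay: 50 nM final substrate added after a 15 min room-temperature compound preincubation with 10 nM enzyme. Signal taken at 0 min and again at 10 min.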
# Numbers without * were called inactive; u = inconclusive; x = no result shown; [ ] = dose if it differs, or a comment. Rows were chosen to be rich in hits. Some 2.5% of all compounds tested hit in one or more screens of this group. The call rests on the fitted dose curve; in most records, active means well fitted curve in the direction sought with a large enough effect; inconclusive means small, poorly fitted or top-dose-only effect, or another doubt; inactive means no such curve, though single readings can be large; an effect the other way counts as inactive or inconclusive. Potency means the concentration at half of the fitted maximal effect.
SMILES,L3MBTL1 block,Pol iota inh,POLB inh,Pol kappa inh,APE1 inh,POLH inh
O=C(OCc1cc(=O)n2nc(-c3cccs3)sc2n1)c1ccc(Cl)cc1,x,u,31.6µM*,-34.4%,x,u
COc1cc2c(NC3CCN(C)CC3)nc(N3CCCN(C)CC3)nc2cc1OCCCCCN(C)C,x,u,x,-14.4%,x,x
Cc1ccc(S(=O)(=O)NCCc2nnc3ccc(N4CCOCC4)nn23)cc1,x,x,x,x,x,-2.8%
O=C(O)c1ccccc1-c1c2ccc(=O)cc-2oc2cc(O)ccc12,x,x,x,26.7µM*,28.2µM*,x
Cc1cccc(N2C(=O)c3ccc(C(=O)Nc4ccccn4)cc3C2=O)c1,x,40.8%,6.7%,-2.1%,-7.9%,-14.6%
O=C(O)/C(=C\c1ccc(C(F)(F)F)cc1)c1ccc(S(=O)(=O)N2CCCC2)s1,1.9%,-5.2%,x,-13.7%,-1.8%,-1.5%
Cc1cc(C(=O)OCC(=O)NC2CCCCC2C)c2ccccc2n1 (configuration not stated),8.9%,16.0%,x,9.5%,-10.6%,-8.5%
Cc1ccccc1C(=O)NN1C(=O)CSC1=S,-9.7%,-13.2%,-1.1%,-3.9%,-14.3%,-4.8%
COc1ccc(-c2cc(-c3ccc(Cl)cc3)c(C#N)c(SCC(=O)O)n2)cc1,u,-14.3%,31.6µM*,-3.3%,-15.8%,3.8%
CN(C)c1ccc(/C=C(\Cl)c2nc3ccccc3s2)cc1,10µM*,27.8%,2.0%,9.5%,4.5%,-11.7%
CCc1ccccc1NC(=O)c1ccc2[nH]c(C)c(C)c2c1,x,23.6%,14.6%,1.0%,x,-13.1%
COc1ccc(NC(=O)CCC(=O)c2ccc(Cl)cc2)cn1,-2.9%,3.9%,x,-1.7%,10.9%,-22.9%
CC(=O)c1cccc(S(=O)(=O)NC(C)C2CC3CCC2C3)c1 (configuration not stated),x,u,22.4µM*,-5.3%,17.5%,u
CC(C)(C)OC(=O)CN1C(=O)S/C(=C\c2ccc(-c3cccc(C(=O)O)c3)o2)C1=O,u,x,u,x,-28.2%,x
Cc1nnc(Sc2cc(NCCCO)c([N+](=O)[O-])c3nonc23)s1,-19.7%,12.6µM*,-17.3%,-19.5%,-3.9%,79.4µM*
CCCCC1=CC2=C(c3ccco3)C(=O)C(C)(OC(=O)c3ccc(OC)cc3)C(=O)C2=CN1Cc1ccc(OC)cc1 (configuration not stated),x,x,44.7µM*,x,-1.1%[12.4 µM],x
Cc1cc([N+](=O)[O-])cc2c1NC(c1ccccn1)C1CC=CC21 (configuration not stated),-1.8%,u,-23.0%,-8.2%,5.8%,u
COC(=O)c1sc(S(=O)(=O)Nc2c(C)nn(C)c2C)c(C(=O)OC)c1C,u,-11.8%,x,-9.3%,26.4%,-25.6%
CCOC(=O)c1ccc(NC(=O)Nc2ccn(C)n2)cc1,x,89.1µM*,30.0%,-16.7%,-2.5%,-3.6%
CCOc1ccc(CNCc2c(C(=O)O)c(C)n(Cc3c(F)cccc3Cl)c2C)cc1OC,x,-12.9%,6.3%,-8.6%,x,0.3%
O=C(Nc1ccccc1)N(Cc1cccc(Cl)c1)c1ccccn1,x,13.9%,-15.2%,-10.8%,x,4.2%
Cc1ccc(C)c(C(=O)Cn2ncc(Cl)c(Cl)c2=O)c1,x,-6.2%,4.5%,-16.7%,9.8%,-11.2%
CN(C)C(=O)c1ccc(/C=C/c2ccnc3ccccc23)cc1,x,4.3%,x,-22.9%,x,x
O=C(OCC(=O)N1N=C(c2ccc(Cl)cc2)CC1c1ccco1)c1cccnc1 (configuration not stated),-91.0%,u,x,44.7µM*,-6.2%,28.2µM*
Cc1ccc2nc(/C=C/c3ccc(N(C)C)cc3)ccc2c1,x,64.3%,x,7.0%,x,x
O=C(O)c1cc2cc(Cl)ccc2[nH]1,x,-0.4%,x,-5.7%,-0.4%,-9.9%
O=C(Cc1ccc(S(=O)(=O)N2CCOCC2)s1)Nc1ccc(N2CCOCC2)cc1,-4.2%,59.5%,31.6µM*,1.3%,-13.3%,-22.8%
O=C(N/N=C/c1ccc(F)cc1)c1ccc(Br)cc1,2.3%,-11.2%,31.6µM*,-7.9%,u,-16.2%
CC[C@H](C)/C=C(C)/C=C/C(=O)Cc1cc(O)c(C)c(O)c1C=O,x,u,u,-39.6%,-6.5%,50.1µM*

# High-throughput results from PubChem.
